Assay results reported in the supplement of paper PMC10849652.
Of roughly 7,900 targets only a part is listed; those with a hit were picked by preference. About 0.6% of all pairs of compound and target were hits. A number with no mark means an inactive call.

Experiments:
Assay in all cases: log2 fold change, soluble protein after heating vs DMSO (PISA); higher = thermal stabilisation; K562 cells, 10 uM, 30 min; active = over 0.2 and 3.5 SD of the protein, either way, in both replicates (recomputed)
[1] = compound: CC1=C(C=C(C=C1)NC(=O)C2=CC(=CC=C2)C(C)(C)C#N)NC3=CC4=C(C=C3)N=CN(C4=O)C
Procedure, shortened: (§1)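 Thermal stability values are relative to control samples and come from duplicates. They are expressed as log2 fold changes. For measurement, K562 cells (2×10^6 cells/mL) received 10 μM compound for 30 min, and aliquots were heated for 3 min over 48°C-58°C, pooled, and extracted at 4°C in PBS with 0.5% NP-40. Soluble protein, the supernatant after 21,000xg for 90 min, was quantified by TMTpro 16plex LC-MS/MS with equalised channel sums.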

[2] = compound: CC1=C(C=C(C=C1)NC(=O)C2=CC(=CC=C2)N(C)C)NC(=O)C3=CC=C(C=C3)O
Procedure, shortened: as §1

[3] = compound: CC1=CC=C(C=C1)SC2=C3C=C(SC3=CN=C2)C(=O)N
Procedure, shortened: as §1

[4] = compound: CC1=NC(=CC=C1)C2=C(N=C(N2)C(C)(C)C)C3=CC4=NC=CN=C4C=C3
Procedure, shortened: as §1

Nexturastat A = compound: CCCCN(Cc1ccc(C(=O)NO)cc1)C(=O)Nc1ccccc1 [Nexturastat A]
Procedure, shortened: as §1

vemurafenib = compound: CCCS(=O)(=O)Nc1ccc(F)c(C(=O)c2c[nH]c3ncc(-c4ccc(Cl)cc4)cc23)c1F [vemurafenib]
Procedure, shortened: as §1

[5] = compound: CCCS(=O)(=O)Nc1ccc(F)c(C(=O)c2c[nH]c3ncc(Cl)cc23)c1F
Procedure, shortened: as §1

[6] = compound: CCCc1cc(C)[nH]c(=O)c1CNC(=O)c1cc(-c2ccnc(N3CCN(C)CC3)c2)cc2c1cnn2C(C)C
Procedure, shortened: as §1

givinostat = compound: CCN(CC)Cc1ccc2cc(COC(=O)Nc3ccc(C(=O)NO)cc3)ccc2c1 [givinostat]
Procedure, shortened: as §1

barasertib = compound: CCN(CCCOc1ccc2c(Nc3cc(CC(=O)Nc4cccc(F)c4)[nH]n3)ncnc2c1)CCOP(=O)(O)O [barasertib]
Procedure, shortened: as §1

volasertib = compound: CC[C@@H]1C(=O)N(C)c2cnc(Nc3ccc(C(=O)N[C@H]4CC[C@H](N5CCN(CC6CC6)CC5)CC4)cc3OC)nc2N1C(C)C [volasertib]
Procedure, shortened: as §1

[7] = compound: CC[C@H](C)N1C=C(C2=C(C=C(C=C21)C3=CN=C(C=C3)N4CCNCC4)C(=O)NCC5=C(C=C(NC5=O)C)C)C
Procedure, shortened: as §1

epoxomicin = compound: CC[C@H](C)[C@@H](C(=O)N[C@@H]([C@@H](C)O)C(=O)N[C@@H](CC(C)C)C(=O)[C@]1(CO1)C)NC(=O)[C@H]([C@@H](C)CC)N(C)C(=O)C [epoxomicin]
Procedure, shortened: as §1

[8] = compound: CCn1c(C(=O)N(C2CC2)C2CC2)cc2c3c(ncn3C)c(Nc3cc(C)n(C)n3)nc21
Procedure, shortened: as §1

[9] = compound: CCn1cc(-c2ccnc3[nH]c(-c4cccc(CN(C)C)c4)cc23)c(-c2ccc(NC(=O)N(C)C)cc2)n1
Procedure, shortened: as §1

[10] = compound: CN(C)CC(=O)Nc1ccc2[nH]c(=O)c3ccccc3c2c1
Procedure, shortened: as §1

rosiglitazone = compound: CN(CCOC1=CC=C(C=C1)C[C@H]2C(=O)NC(=O)S2)C3=CC=CC=N3 (racemic) [rosiglitazone]
Procedure, shortened: as §1

[11] = compound: CN1C2=C(C3=C1C(=O)N(N=C3)CC4=CC(=CC=C4)N)SC(=C2)S(=O)C
Procedure, shortened: as §1

[12] = compound: CN1CCC(CNc2ccc3ncc(-c4cccc(OC(F)(F)F)c4)n3n2)CC1
Procedure, shortened: as §1

[13] = compound: CC[C@@H]1C(=O)N(C)c2cnc(Nc3ccc(C(=O)NC4CCN(C)CC4)cc3OC)nc2N1C1CCCC1
Procedure, shortened: as §1

Sequence of UniProt P46020 (P46020 whole entry, looked up): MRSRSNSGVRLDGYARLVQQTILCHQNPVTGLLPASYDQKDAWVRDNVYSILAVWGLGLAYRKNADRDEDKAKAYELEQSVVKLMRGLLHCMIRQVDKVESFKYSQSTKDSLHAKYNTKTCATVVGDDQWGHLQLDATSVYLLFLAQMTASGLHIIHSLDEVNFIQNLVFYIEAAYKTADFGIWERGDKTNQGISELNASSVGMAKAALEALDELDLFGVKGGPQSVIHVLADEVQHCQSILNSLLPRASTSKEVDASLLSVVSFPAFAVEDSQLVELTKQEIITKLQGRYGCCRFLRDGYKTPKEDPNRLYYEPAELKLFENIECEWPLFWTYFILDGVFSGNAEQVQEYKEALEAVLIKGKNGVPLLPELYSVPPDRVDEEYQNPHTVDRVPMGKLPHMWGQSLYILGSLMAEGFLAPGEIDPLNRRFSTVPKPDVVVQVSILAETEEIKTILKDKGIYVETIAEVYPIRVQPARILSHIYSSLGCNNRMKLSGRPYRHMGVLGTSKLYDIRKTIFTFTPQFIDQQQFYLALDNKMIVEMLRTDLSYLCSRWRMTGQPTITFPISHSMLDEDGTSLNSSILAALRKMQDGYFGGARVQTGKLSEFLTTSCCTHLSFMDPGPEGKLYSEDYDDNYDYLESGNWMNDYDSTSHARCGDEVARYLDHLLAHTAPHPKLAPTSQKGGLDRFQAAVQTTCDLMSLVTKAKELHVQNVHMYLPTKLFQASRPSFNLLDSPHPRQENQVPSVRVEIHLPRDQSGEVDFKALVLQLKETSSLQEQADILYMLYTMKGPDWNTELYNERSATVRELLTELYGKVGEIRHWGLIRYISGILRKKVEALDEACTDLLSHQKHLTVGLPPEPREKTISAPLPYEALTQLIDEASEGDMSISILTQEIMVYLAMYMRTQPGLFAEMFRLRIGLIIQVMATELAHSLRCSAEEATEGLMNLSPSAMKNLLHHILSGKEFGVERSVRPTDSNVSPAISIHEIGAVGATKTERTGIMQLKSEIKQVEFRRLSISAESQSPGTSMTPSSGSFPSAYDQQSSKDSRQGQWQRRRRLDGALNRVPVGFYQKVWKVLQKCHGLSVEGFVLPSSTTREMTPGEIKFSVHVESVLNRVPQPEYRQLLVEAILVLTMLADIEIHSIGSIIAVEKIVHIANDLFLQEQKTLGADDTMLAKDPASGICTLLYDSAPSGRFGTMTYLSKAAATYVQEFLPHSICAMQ
Sequence of UniProt Q86YH6 (Q86YH6 whole entry, looked up): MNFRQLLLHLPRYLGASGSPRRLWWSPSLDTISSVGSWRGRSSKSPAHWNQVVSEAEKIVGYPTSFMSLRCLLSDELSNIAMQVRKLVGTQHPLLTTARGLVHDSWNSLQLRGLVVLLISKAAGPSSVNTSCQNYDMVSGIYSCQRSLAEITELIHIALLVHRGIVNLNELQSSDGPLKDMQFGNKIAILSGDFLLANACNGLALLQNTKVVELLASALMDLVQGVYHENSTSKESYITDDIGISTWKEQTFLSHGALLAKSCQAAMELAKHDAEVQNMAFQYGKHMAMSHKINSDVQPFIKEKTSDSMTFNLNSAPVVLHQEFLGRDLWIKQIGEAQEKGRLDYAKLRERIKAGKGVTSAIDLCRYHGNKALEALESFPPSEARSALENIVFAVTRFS
Sequence of UniProt P46019 (P46019 whole entry, looked up): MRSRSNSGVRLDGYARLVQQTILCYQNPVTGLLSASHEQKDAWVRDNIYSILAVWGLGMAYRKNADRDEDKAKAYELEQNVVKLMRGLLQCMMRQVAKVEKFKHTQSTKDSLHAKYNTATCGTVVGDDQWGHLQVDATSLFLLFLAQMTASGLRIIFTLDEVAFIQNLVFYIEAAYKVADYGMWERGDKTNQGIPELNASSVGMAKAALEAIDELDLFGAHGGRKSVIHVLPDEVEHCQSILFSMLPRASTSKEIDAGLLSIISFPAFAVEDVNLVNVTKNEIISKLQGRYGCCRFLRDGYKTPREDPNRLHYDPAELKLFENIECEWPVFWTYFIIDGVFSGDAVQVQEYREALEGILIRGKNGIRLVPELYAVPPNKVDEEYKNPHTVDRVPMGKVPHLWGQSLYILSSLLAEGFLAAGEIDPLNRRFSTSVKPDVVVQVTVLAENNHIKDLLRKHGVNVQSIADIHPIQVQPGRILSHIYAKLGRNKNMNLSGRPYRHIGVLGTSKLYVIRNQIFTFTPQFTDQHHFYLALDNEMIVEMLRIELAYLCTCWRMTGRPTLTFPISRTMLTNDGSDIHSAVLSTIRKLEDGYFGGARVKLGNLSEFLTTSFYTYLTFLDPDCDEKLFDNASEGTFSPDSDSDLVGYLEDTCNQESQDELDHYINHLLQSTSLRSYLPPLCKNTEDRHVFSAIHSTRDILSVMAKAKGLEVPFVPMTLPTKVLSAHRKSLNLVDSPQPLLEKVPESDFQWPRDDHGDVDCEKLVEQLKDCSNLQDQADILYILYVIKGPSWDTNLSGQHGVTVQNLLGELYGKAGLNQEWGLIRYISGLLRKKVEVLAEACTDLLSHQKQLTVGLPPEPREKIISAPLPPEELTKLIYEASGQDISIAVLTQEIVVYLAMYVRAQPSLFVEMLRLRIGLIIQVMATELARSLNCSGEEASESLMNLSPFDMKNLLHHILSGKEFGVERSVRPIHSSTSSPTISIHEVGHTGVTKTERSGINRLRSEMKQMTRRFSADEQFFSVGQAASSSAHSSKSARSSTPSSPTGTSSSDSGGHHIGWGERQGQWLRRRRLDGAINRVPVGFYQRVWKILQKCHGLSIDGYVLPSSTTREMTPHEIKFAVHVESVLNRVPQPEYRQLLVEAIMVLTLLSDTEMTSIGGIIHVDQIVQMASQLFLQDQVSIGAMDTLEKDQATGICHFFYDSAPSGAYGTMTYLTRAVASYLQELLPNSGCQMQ
Sequence of UniProt Q9BZL6 (Q9BZL6 whole entry, looked up): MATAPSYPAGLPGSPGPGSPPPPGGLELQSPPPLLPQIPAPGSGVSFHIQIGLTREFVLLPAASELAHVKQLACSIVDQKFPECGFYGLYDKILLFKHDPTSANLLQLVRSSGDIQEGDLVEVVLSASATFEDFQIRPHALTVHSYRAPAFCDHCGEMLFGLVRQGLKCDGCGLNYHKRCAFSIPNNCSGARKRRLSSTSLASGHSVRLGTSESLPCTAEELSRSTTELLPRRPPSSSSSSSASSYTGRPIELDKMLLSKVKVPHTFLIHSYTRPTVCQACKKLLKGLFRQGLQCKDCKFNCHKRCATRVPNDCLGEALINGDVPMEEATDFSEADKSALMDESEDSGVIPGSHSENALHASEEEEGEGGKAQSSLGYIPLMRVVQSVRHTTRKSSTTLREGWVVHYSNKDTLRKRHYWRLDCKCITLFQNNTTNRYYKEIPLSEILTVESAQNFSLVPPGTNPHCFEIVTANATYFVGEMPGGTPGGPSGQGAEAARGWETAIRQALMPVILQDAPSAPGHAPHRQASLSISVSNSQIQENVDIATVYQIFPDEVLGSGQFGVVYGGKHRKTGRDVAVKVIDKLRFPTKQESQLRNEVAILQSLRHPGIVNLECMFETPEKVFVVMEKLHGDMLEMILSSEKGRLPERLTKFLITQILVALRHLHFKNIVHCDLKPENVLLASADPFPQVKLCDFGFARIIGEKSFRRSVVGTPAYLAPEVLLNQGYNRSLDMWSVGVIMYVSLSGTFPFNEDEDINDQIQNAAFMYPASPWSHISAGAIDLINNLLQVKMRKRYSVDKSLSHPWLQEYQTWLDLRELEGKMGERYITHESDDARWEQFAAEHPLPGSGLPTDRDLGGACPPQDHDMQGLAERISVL
Sequence of UniProt Q86TB9 (Q86TB9 whole entry, looked up): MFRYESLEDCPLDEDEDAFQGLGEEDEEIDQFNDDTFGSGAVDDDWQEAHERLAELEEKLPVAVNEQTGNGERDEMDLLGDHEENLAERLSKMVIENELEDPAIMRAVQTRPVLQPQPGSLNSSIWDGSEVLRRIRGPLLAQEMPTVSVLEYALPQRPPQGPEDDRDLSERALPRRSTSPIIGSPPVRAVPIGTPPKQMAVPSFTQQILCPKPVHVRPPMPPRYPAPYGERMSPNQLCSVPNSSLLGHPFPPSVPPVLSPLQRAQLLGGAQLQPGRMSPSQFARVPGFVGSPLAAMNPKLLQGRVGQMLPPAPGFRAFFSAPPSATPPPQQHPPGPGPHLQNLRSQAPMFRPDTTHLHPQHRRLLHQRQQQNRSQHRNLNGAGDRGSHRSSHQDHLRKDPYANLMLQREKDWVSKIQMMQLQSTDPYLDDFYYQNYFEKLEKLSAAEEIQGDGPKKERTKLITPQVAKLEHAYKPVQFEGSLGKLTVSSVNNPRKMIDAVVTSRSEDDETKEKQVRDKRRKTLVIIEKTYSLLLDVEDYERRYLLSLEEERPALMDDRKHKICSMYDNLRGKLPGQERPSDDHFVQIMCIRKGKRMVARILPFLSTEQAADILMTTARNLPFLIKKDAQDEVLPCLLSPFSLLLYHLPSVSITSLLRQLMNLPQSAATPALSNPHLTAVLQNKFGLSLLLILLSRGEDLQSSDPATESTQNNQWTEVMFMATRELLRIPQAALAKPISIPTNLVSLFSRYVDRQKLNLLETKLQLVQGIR
Sequence of UniProt Q8N165 (Q8N165 whole entry, looked up): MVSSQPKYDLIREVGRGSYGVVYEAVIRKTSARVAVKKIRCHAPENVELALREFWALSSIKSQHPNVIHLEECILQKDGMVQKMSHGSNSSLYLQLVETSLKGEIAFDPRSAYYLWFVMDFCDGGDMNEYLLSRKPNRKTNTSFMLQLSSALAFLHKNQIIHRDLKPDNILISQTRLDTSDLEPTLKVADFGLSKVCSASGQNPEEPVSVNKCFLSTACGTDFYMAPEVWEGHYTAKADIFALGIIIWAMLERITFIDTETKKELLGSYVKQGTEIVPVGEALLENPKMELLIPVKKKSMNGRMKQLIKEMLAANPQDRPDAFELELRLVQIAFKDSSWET

Target	log2 fold change [1]	log2 fold change [2]	log2 fold change [3]	log2 fold change [4]	log2 fold change (Nexturastat A)	log2 fold change (vemurafenib)	log2 fold change [5]	log2 fold change [6]	log2 fold change (givinostat)	log2 fold change (barasertib)	log2 fold change (volasertib)	log2 fold change [7]	log2 fold change (epoxomicin)	log2 fold change [8]	log2 fold change [9]	log2 fold change [10]	log2 fold change (rosiglitazone)	log2 fold change [11]	log2 fold change [12]	log2 fold change [13]
PRKD2 isoform 3 (UniProt Q9BZL6)	0.296	-0.26	0.117	0.028	0.006	0.024	0.058	0.083	-0.009	0.093	-0.674 (active)	0.149	0.049	0.005	-0.089	0.042	0.144	0.056	-0.316	–
PDIK1L (UniProt Q8N165)	-0.079	0.031	-0.265	0.068	-0.077	0.026	0	0.03	0.034	0.055	0.108	-0.056	-0.128	0.123	–	-0.028	-0.135	0.02	–	0.123
PGK2 (UniProt P07205)	0.019	0.058	-0.075	0.05	0.039	-0.084	-0.051	-0.006	–	-0.046	0.123	-0.028	-0.037	–	0.123	-0.112	0.023	-0.059	0.06	0.054
PIK3CD (UniProt O00329)	0.042	0.079	0.018	-0.04	-0.1	-0.051	-0.156	–	-0.013	0.096	-0.036	–	-0.076	-0.229	–	-0.059	0.288	0	–	-0.069
PDSS2 (UniProt Q86YH6)	-0.215	0.017	0.093	-0.083	-0.126	-0.03	0.244	–	-0.046	0.027	0.016	0.12	0.024	0.048	-0.069	0.05	0.055	0.02	0.018	0.021
PHKA2 (UniProt P46019)	0.028	0	0.028	0.053	-0.038	-0.014	0.052	-0.07	0.048	0.057	-0.094	-0.174	0.071	-0.047	-0.029	0.01	0.026	-0.002	-0.35 (active)	-0.049
PNPLA4 (UniProt P41247)	0.418	-0.04	0.409	0.273	–	-0.093	-0.025	-0.277	1.1 (active)	0.042	-0.093	-0.039	–	-0.083	–	-0.004	-0.081	0.126	–	-0.152
PNN (UniProt Q9H307)	-0.101	0.084	0.003	0.011	0.03	–	0.04	0.004	0.121	0.027	-0.039	-0.077	-0.07	-0.052	0.021	–	0.003	0.067	-0.042	0.248
PATL1 (UniProt Q86TB9)	0.038	0.031	-0.025	-0.064	0.123	-0.118	0.005	0.1	0.039	0.014	0.013	–	-0.041	-0.022	0.051	0.007	0.078	0.104	-0.445 (active)	0.109
PEX5 isoform 4 (UniProt P50542)	0.089	-0.018	–	–	0.145	-0.066	–	–	0.127	–	–	–	0.2	0.096	–	-0.017	–	0.366	–	–
POM121 (UniProt Q96HA1)	-0.045	-0.032	-0.056	-0.074	0.117	-0.039	0.007	–	0.119	0.111	-0.027	0.056	-0.062	-0.037	0.03	-0.071	0.001	0.137	-0.149	-0.017
PHKA1 (UniProt P46020)	-0.027	-0.155	-0.062	-0.033	0.047	–	0.019	0.076	-0.024	-0.133	-0.367	0.076	-0.039	-0.019	0.143	–	-0.038	0.112	-0.045	0.042
PELP1 (UniProt Q8IZL8)	-0.048	0.044	0.034	-0.02	0.15	-0.01	-0.038	-0.006	0.039	-0.085	0.017	-0.002	-0.004	-0.01	0.047	-0.009	0.017	0.006	0.021	0.056
PTPA (UniProt A6PVN8)	0.062	-0.128	-0.15	–	-0.038	-0.065	-0.11	0.038	-0.857 (active)	0.01	-0.041	-0.03	0.053	0.099	0.047	0.016	-0.105	0.069	0.011	0.051
PKM isoform 2 (UniProt P14618)	-0.13	-0.082	0.049	0.033	0.267	0.088	0.094	0.056	–	-0.005	0.091	0.018	0.29	–	-0.006	0.053	-0.1	-0.184	-0.046	0
